# The list shows a part of the results. How many sequences the whole screen found active is unknown.
# B1: HC607 (peptide)
# chain: CALAVFGPLWAGNASASA
# B2: HC245 (peptide)
# chain: CALPGCSFSIAGNASASA
# B3: HC2252 (peptide)
# chain: CAEVVTSTWEAGNASASA
# B4: HC1934 (peptide)
# chain: CATTPCSGSKAGNASASA
# B5: HC259 (peptide)
# chain: CASTGLYHVTAGNASASA
# B6: HC1745 (peptide)
# chain: CAMEECSQLLAGNASASA
# B7: HC431 (peptide)
# chain: CANTRPPLGNAGNASASA
# B8: HC2269 (peptide)
# chain: CAYLEVVTSTAGNASASA
# B9: FS-2773 (peptide)
# chain: CARRGRFKGLAGNASASA
# B10: FS-2770 (peptide)
# chain: CARRARSLALAGNASASA
# B11: FS-2177 (peptide)
# chain: CARRARFLHEAGNASASA
# B12: FS-2358 (peptide)
# chain: CARPRRETCHAGNASASA
# B13: FS-2772 (peptide)
# chain: CARRARVVHMAGNASASA
# B14: FS-2774 (peptide)
# chain: CARRGRSRSRAGNASASA
# B15: HC663 (peptide)
# chain: CARRGREILLAGNASASA
# B16: FS-1832 (peptide)
# chain: CARPQRSACHAGNASASA
# B17: HC513 (peptide)
# chain: CAVGSSIASWAGNASASA
# B18: HC2204 (peptide)
# chain: CAEVVTSIWVAGNASASA
# B19: HC694 (peptide)
# chain: CAQTFLATCIAGNASASA
# B20: HC154 (peptide)
# chain: CAEVVTCTWVAGNASASA
# B21: HC1041 (peptide)
# chain: CAWAKHMWNFAGNASASA
# B22: FS-1773 (peptide)
# chain: CARRARVVWCAGNASASA
# B23: FS-2592 (peptide)
# chain: CARRARFVSKAGNASASA
# B24: FS-3044 (peptide)
# chain: CARQSRAPSKAGNASASA
# B25: HC1514 (peptide)
# chain: CATSCGNTLTAGNASASA
# B26: FS-1426 (peptide)
# chain: CATSNRQPRKAGNASASA
# B27: FS-273 (peptide)
# chain: CALSSREARVAGNASASA
# B28: FS-616 (peptide)
# chain: CALSSRVPRSAGNASASA
# B29: FS-828 (peptide)
# chain: CALSSRTARSAGNASASA
# B30: FS-1103 (peptide)
# chain: CAVSGRVPRSAGNASASA
# B31: FS-1380 (peptide)
# chain: CAPFSRVPRKAGNASASA
# B32: FS-2542 (peptide)
# chain: CAPFPRDVGKAGNASASA
# B33: HC1389 (peptide)
# chain: CAVYSTTSRSAGNASASA
# B34: HC2130 (peptide)
# chain: CAEVVVCCSMAGNASASA
# B35: FS-1435 (peptide)
# chain: CAVSGRRNRSAGNASASA
# B36: FS-764 (peptide)
# chain: CAESGRENRSAGNASASA
# B37: FS-559 (peptide)
# chain: CARIGRTARSAGNASASA
# B38: FS-688 (peptide)
# chain: CALSSRHSRSAGNASASA
# B39: HC2151 (peptide)
# chain: CADVVTSTWVAGNASASA
# B40: HC666 (peptide)
# chain: CALLGPADGMAGNASASA
# B41: HC634 (peptide)
# chain: CATYVYNHLTAGNASASA
# B42: HC1669 (peptide)
# chain: CAYEECSQHLAGNASASA
# Target: furin, P09958
# Sequence (P09958 whole entry): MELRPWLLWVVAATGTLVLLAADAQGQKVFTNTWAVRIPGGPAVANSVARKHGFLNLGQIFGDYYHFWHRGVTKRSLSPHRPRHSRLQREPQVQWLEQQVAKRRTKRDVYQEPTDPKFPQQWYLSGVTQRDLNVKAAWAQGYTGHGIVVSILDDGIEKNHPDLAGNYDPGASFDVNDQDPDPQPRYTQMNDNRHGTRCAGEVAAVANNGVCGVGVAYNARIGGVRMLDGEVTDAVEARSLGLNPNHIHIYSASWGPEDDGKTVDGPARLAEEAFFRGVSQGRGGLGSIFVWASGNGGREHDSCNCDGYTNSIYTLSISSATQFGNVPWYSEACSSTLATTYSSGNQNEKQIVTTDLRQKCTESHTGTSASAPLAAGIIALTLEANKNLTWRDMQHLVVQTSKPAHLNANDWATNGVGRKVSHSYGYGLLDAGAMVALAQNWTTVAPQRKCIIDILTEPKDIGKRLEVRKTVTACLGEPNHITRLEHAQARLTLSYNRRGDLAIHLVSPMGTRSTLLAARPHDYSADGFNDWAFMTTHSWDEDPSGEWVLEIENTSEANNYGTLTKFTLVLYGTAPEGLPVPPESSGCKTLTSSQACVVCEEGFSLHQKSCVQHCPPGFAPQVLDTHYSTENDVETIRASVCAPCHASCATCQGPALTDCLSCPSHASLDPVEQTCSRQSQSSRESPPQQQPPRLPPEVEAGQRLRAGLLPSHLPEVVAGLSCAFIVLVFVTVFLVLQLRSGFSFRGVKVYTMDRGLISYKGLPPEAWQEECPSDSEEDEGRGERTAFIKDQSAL
# Experiment: furin cleavage Z-score vs untreated control; higher = more cleavage, active = 3.5 or more, inactive = 1 or less, 8 variable residues between constant flanks
# Outline: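 Furin cleavage was scored on 8-mer peptides joined to a cDNA oligonucleotide and bound to magnetic beads at the N-terminus. Digestion with purified furin (1:10 enzyme:substrate, 0.01 ml, 50 mM HEPES pH 7.5, CaCl2, NaCl) lasted 7.5, 15 or 30 min. Freed DNA was tagged with adapters by PCR, sequenced and counted; the cleavage Z-score is the lowess-adjusted log count versus furin-free reactions, scaled by median absolute deviation.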
Sequence,furin cleavage Z-score (7.5 min),furin cleavage Z-score (15 min),furin cleavage Z-score (30 min)
B1,0.672 (inactive),0.344 (inactive),1.61
B2,-0.725 (inactive),0.0221 (inactive),1.53
B3,1.19,1.24,-0.113 (inactive)
B4,-0.794 (inactive),0.477 (inactive),-0.455 (inactive)
B5,1.56,0.496 (inactive),-0.862 (inactive)
B6,0.641 (inactive),1.59,1.09
B7,-0.78 (inactive),-0.196 (inactive),0.451 (inactive)
B8,1.41,0.163 (inactive),0.356 (inactive)
B9,-2.35 (inactive),0.257 (inactive),-0.0126 (inactive)
B10,4.92 (active),6.9 (active),6.89 (active)
B11,0.34 (inactive),2.97,5.38 (active)
B12,7.06 (active),6.02 (active),6.63 (active)
B13,-0.133 (inactive),-2.18 (inactive),-0.247 (inactive)
B14,-0.725 (inactive),-0.261 (inactive),-0.331 (inactive)
B15,2.14,3.52 (active),5.12 (active)
B16,-0.244 (inactive),1.03,2.47
B17,1.24,0.758 (inactive),1.42
B18,-1.22 (inactive),-0.886 (inactive),-0.589 (inactive)
B19,-1.16 (inactive),1.03,0.494 (inactive)
B20,0.26 (inactive),0.377 (inactive),0.00628 (inactive)
B21,2.37,1.51,-0.0839 (inactive)

Sequence,furin cleavage Z-score (7.5 min),furin cleavage Z-score (15 min),furin cleavage Z-score (30 min)
B22,-0.495 (inactive),-0.908 (inactive),-1.05 (inactive)
B23,1.79,3.6 (active),4.51 (active)
B24,-0.34 (inactive),-1.03 (inactive),0.0856 (inactive)
B25,0.831 (inactive),-1.07 (inactive),0.652 (inactive)
B26,0.777 (inactive),2.06,3.28
B27,0.397 (inactive),1.38,-0.0178 (inactive)
B28,10.7 (active),10.8 (active),8.57 (active)
B29,10.9 (active),12.5 (active),10.5 (active)
B30,8.22 (active),7.59 (active),5.91 (active)
B31,4.53 (active),5.54 (active),7.08 (active)
B32,0.749 (inactive),0.654 (inactive),-0.494 (inactive)
B33,0.122 (inactive),-0.119 (inactive),-0.531 (inactive)
B34,0.168 (inactive),-0.257 (inactive),-0.566 (inactive)
B35,7.11 (active),8.52 (active),7.39 (active)
B36,0.222 (inactive),0.598 (inactive),-0.14 (inactive)
B37,14.2 (active),12.8 (active),11.2 (active)
B38,7.04 (active),9.83 (active),7.06 (active)
B39,0.471 (inactive),-0.0629 (inactive),0.991 (inactive)
B40,-0.849 (inactive),-0.827 (inactive),-0.909 (inactive)
B41,-0.232 (inactive),0.658 (inactive),0.0846 (inactive)
B42,1.21,0.943 (inactive),2.11
